Data as given in PubChem BioAssay (Tox21).
Several values for one entry are separate records, joined by “and”; a condition that tells them apart may be missing. Equal values may be shown once. Results filed as inconclusive are left out. Activity calls are given as the source filed them. Unless noted, the call rests on the fitted dose curve; in most records, active means well fitted curve in the direction sought with a large enough effect in the repeat runs; inconclusive means weak or mixed curves; inactive means no such curve, though single readings can be large; an effect the other way counts as inactive or inconclusive.

Assays:
[1] = qHTS assay to identify small molecule agonists of the RXR signaling pathway - cell viability counter screen (AID 1159529); further: nearly all actives have a fitted effect of over 50% in size; further: potency means the concentration at half of the fitted maximal effect;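 on activity change, negative = cytotoxicity: HEK 293T cells carrying an RXR-alpha UAS beta-lactamase reporter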
Procedure, shortened: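 RXR-alpha-UAS-bla HEK 293T cells in medium with 2% charcoal-stripped FBS were preincubated 5 hr, then exposed to compounds for 16 hr at 37 C. Viability was read as CellTiter-Glo luminescence after 30 min at room temperature.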

[2] = qHTS assay to identify small molecule antagonists of the retinoid acid receptor (RAR) signaling pathway - cell viability counter screen (AID 1159551); further: nearly all actives have a fitted effect of over 35% in size; further: potency means the concentration at half of the fitted maximal effect
Procedure, shortened: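 C3RL4 RARE-luciferase line; cpds + retinol 1 uM final, 6 h, 37 C/5% CO2; CellTiter-Glo ATP luminescence, 30 min RT.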

[3] = qHTS assay to identify small molecule antagonists of the retinoic acid receptor (RAR) signaling pathway (AID 1159552; further: nearly all actives have a fitted effect of over 50% in size; further: potency means the concentration at half of the fitted maximal effect)
Procedure, shortened: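 RARE-luc C3RL4 cells; cpds + 1 uM (final) retinol, 6 hr, 37 C/5% CO2; luciferase reagent, 30 min RT, luminescence readout. Inhibitors of retinol-driven signal scored.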

[4] = qHTS assay to identify small molecule agonists of the retinoic acid receptor (RAR) signaling pathway (AID 1159553); details: C3RL4 RARE luciferase reporter, agonist, 6 h; activation: at 73.3 µM (top of the series) unless noted; further: potency means the concentration at half of the fitted maximal effect
Procedure, shortened: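 RARE-luc C3RL4 cells; overnight attachment 37 C/5% CO2; compound (DMSO) 6 hr; luciferase reagent, 30 min RT; luminescence read-out.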

[5] = qHTS assay to identify small molecule antagonists of the estrogen related receptor (ERR) signaling pathway - cell viability counter screen (AID 1224818)
Procedure, shortened: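 Fluorescence from CellTiter-Fluor, read 30 min after reagent addition at 37 C, measured viability of ERR cells exposed to compounds for 17.5 h. Cells had settled 6 h before dosing.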

[6] = qHTS assay to identify small molecule antagonists of the estrogen related receptor (ERR) signaling pathway from Tox21 library - cell viability counter screen (AID 1224834); further: nearly all actives have a fitted effect of over 30% in size; further: potency means the concentration at half of the fitted maximal effect
Procedure, shortened: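 Multiplexed viability counter screen in ERR cells: 17.5 h compound exposure at 37 C, CellTiter-Fluor added, 30 min at 37 C/5% CO2, fluorescence read.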

[7] = qHTS assay to identify small molecule agonists of the constitutive androstane receptor (CAR) signaling pathway - cell viability counter screen (AID 1224836); further: nearly all actives have a fitted effect of over 45% in size; further: potency means the concentration at half of the fitted maximal effect
Procedure, shortened: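 HepG2 cells stably carrying hCAR and a CYP2B6-2.2kb reporter were plated 4 h, then given compounds at 15 concentrations plus PK11195 (final 0.75 uM). After 23 h at 37 C, viability was read by CellTiter-Fluor fluorescence.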

[8] = molecular target: Nuclear receptor subfamily 1 group I member 3 (Homo sapiens) (UniProt Q14994); assay: qHTS assay to identify small molecule agonists of the constitutive androstane receptor (CAR) signaling pathway (AID 1224839);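 further: HepG2 cells stably carrying human CAR and a CYP2B6 luciferase reporter; nearly all actives have a fitted effect of over 15% in size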
Sequence of Nuclear receptor subfamily 1 group I member 3 (Homo sapiens) (Q14994 whole entry, looked up): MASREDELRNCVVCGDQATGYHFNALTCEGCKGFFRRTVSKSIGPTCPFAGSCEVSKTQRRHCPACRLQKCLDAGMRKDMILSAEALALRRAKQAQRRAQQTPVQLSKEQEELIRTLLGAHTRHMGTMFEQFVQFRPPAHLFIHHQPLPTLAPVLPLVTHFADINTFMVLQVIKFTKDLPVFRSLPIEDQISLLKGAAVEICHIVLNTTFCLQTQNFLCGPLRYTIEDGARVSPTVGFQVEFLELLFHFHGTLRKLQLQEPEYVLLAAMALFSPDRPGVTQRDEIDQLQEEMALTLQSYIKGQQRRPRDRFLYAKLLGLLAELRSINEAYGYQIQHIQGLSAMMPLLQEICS
Procedure, shortened: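 HepG2 cells stably expressing hCAR and a CYP2B6-2.2kb luciferase reporter were treated with compounds at 15 concentrations plus 0.75 uM PK11195 (final) for 24 h at 37 C; luminescence was read after ONE-Glo addition.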

[9] = qHTS assay to identify small molecule antagonists of the estrogen related receptor signaling pathway with the pleiotropic PPARgamma coactivator (PGC) from Tox21 10K library - cell viability counter screen (AID 1224840; active means well fitted cell-killing curve with a large enough effect in the repeat runs, not every such curve was filed as active; further: nearly all actives have a fitted effect of over 40% in size)
Procedure, shortened: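 Fluorescence read-out of CellTiter-Fluor viability reagent, added after cells had been exposed to compound in DMSO for 17.5 h at 37 C; 30 min development at 37 C/5% CO2. Cells: PGC/ERR line, 2,000/well.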

[10] = qHTS assay to identify small molecule agonists of the hypoxia (HIF-1) signaling pathway - cell viability counter screen (AID 1224844; calls by dose curve; further: nearly all actives have a fitted effect of over 50% in size; further: potency means the concentration at half of the fitted maximal effect)
Procedure, shortened: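 CellTiter-Glo luminescence read-out, 30 min RT, taken in the same wells as the beta-lactamase HRE reporter assay; HRE-bla ME-180 cells, 0.5% dialyzed FBS, 17 hr compound treatment at 37C, 5% CO2.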

[11] = molecular target: Luciferin 4-monooxygenase (Photinus pyralis) (UniProt P08659); assay: qHTS assay to identify small molecule inhibitors of firefly luciferase (AID 1224835); further: nearly all actives have a fitted effect of over 25% in size; further: potency means the concentration at half of the fitted maximal effect
Sequence of Luciferin 4-monooxygenase (Photinus pyralis) (P08659 whole entry, looked up): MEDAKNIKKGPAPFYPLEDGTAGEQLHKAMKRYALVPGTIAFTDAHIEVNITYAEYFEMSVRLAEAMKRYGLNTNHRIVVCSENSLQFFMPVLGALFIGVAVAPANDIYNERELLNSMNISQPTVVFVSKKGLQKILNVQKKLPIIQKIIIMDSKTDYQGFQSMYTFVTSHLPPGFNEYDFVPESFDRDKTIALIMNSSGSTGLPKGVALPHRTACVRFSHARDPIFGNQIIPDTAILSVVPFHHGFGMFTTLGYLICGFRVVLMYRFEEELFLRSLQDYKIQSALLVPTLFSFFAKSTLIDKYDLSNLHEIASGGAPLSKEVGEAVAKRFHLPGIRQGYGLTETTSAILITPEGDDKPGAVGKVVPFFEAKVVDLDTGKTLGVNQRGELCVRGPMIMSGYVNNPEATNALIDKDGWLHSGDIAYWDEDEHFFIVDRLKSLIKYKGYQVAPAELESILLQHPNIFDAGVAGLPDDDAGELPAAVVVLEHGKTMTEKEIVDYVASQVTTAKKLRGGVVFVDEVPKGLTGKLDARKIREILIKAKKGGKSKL
Procedure, shortened: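 Biochemical qHTS: compounds run as interplate titrations against purified firefly enzyme, with D-luciferin and ATP each at its KM concentration. Light output recorded by CCD imaging.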

[12] = qHTS assay to identify small molecule antagonists of the constitutive androstane receptor (CAR) signaling pathway - cell viability counter screen (AID 1224837); further: nearly all actives have a fitted effect of over 45% in size
Procedure, shortened: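 Read-out: CellTiter-Fluor fluorescence after 23 hr at 37 C/5% CO2. Cells: HepG2 double-stable for hCAR and CYP2B6-2.2kb. Compounds tested at 15 concentrations in the presence of CITCO, final concentration 50 nM.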

[13] = molecular target: Thyrotropin receptor (Homo sapiens) (UniProt P16473); assay: qHTS assay to identify small molecule agonists of the thyroid stimulating hormone receptor (TSHR) signaling pathway (AID 1224843; calls by dose curve; further: nearly all actives have a fitted effect of over 45% in size; further: potency means the concentration at half of the fitted maximal effect)
Sequence of Thyrotropin receptor (Homo sapiens) (P16473 whole entry, looked up): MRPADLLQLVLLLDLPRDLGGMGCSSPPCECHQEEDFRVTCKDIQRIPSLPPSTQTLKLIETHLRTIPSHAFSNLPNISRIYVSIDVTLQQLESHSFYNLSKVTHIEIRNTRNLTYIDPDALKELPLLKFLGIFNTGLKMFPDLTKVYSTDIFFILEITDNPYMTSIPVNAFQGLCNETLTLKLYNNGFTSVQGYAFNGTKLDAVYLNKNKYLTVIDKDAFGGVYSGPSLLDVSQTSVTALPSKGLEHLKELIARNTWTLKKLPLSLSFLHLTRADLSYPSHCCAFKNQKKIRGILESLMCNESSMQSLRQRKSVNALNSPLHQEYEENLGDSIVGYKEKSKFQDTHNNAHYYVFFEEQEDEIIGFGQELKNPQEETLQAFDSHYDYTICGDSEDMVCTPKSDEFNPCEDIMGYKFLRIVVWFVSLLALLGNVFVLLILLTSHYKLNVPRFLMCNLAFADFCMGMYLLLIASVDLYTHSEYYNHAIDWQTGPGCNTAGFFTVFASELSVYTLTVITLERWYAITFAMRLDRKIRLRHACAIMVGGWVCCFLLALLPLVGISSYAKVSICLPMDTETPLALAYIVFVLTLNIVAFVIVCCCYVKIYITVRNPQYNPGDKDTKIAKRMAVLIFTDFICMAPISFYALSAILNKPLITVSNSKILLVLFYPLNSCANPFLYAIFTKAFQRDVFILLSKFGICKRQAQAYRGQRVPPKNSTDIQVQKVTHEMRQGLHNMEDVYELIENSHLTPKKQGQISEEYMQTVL
Procedure, shortened: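 Agonist-mode screen: TSHR HEK293 cells received test chemicals for half an hour at room temperature, then HTRF cAMP detection reagents for one hour prior to fluorescence measurement. Each chemical ran as a 15-concentration series, triplicated.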

[14] = molecular target: Nuclear receptor subfamily 1 group I member 3 (Homo sapiens) (UniProt Q14994); assay: qHTS assay to identify small molecule antagonists of the constitutive androstane receptor (CAR) signaling pathway (AID 1224838); further: nearly all actives have a fitted effect of over 40% in size
Procedure, shortened: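 Read-out: ONE-Glo luciferase luminescence after 30 min at room temperature. HepG2-CYP2B6-hCAR double-stable cells, compounds in 15-point titration plus 50 nM CITCO final, 24 h at 37 C/5% CO2.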

[15] = qHTS assay to identify small molecule antagonists of the estrogen related receptor signaling pathway with the pleiotropic PPARgamma coactivator (PGC) from Tox21 10K library (AID 1224841; call rule not given here; further: actives are mostly falling curves and most rising ones were filed inactive; nearly all actives have a fitted effect of over 50% in size)
Procedure, shortened: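 Luminescence read-out (One-Glo luciferase reagent, 30 min at room temperature) from PGC/ERR cells exposed to DMSO-dissolved test compounds for 18 h at 37 C; cells, 2,000 per well, had been preincubated 6 h before compound transfer.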

[16] = qHTS assay to identify small molecule agonists of the estrogen related receptor signaling pathway with the pleiotropic PPARgamma coactivator (PGC) from Tox21 10K library (AID 1224842); further: nearly all actives have a fitted effect of over 15% in size
Procedure, shortened: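 PGC/ERR reporter cell line, 2,000 cells per well, incubated 6 h at 37 C before 23 nL compound in DMSO was added. After 18 h at 37 C, One-Glo luminescence read following 30 min at room temperature.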
On the % scale 0 is the no-effect control and ±100 the full control effect.

CC(CCc1ccccc1)NCC(O)c1ccc(O)c(C(N)=O)c1 (stereo unspecified)
inactive: Potency [1] | Potency [2] | Potency [3] | Potency [4] | outcome [5] | Potency [8] | Potency [9] | Potency [10]
active: Potency [6] 27.3 µM | Potency [7] 30.6 µM

CCO[Si](OCC)(OCC)OCC
inactive: Potency [1] | Potency [2] | Potency [3] | Potency [4] | Potency [11] | Potency [7] | Potency [12] | Potency [8] | Potency [9] | Potency [13] | Potency [10]

Nc1ccc(C(=O)O)c(O)c1
inactive: Potency [1] | Potency [2] | Potency [3] | Potency [4] | Potency [11] | Potency [7] | Potency [12] | Potency [14] | Potency [8] | Potency [9] | Potency [15] | Potency [16] | Potency [13]

CCCCCCC1CCCC(=O)O1 (stereo unspecified)
inactive: Potency [1] | Potency [2] | Potency [3] | Potency [4] | Potency [6] | Potency [7] | Potency [12] | Potency [14] | Potency [8] | Potency [9] | Potency [15] | Potency [16] | Potency [13] | Potency [10]

c1cnccn1
inactive: Potency [1] | Potency [2] | Potency [3] | Potency [4] | Potency [11] | Potency [7] | Potency [12] | Potency [14] | Potency [8] | Potency [9] | Potency [13]

COC(=O)Nc1nc2ccc(C(=O)c3ccccc3)cc2[nH]1
inactive: Potency [1] | Potency [2] | Potency [3] | Potency [4] | Potency [7] | Potency [12] | Potency [14] | Potency [9] | Potency [13]

Cc1ccc(-c2ccccc2)cc1
inactive: Potency [1] | Potency [2] | Potency [3] | Potency [4] | Potency [6] | Potency [7] | Potency [12] | Potency [14] | Potency [8] | Potency [15] | Potency [16] | Potency [13] | Potency [10]

COc1ccc(-c2coc3cc(O)ccc3c2=O)cc1
inactive: Potency [1] | Potency [2] | Potency [3] | Potency [7] | Potency [12] | Potency [9] | Potency [13] | Potency [10]
active: Potency [4] 0.486 µM | Potency [11] 2 µM

CC(C)Cn1cnc2c(N)nc3ccccc3c21
inactive: activity change, negative = cytotoxicity [1] 1.15% [at 15.8 µM] | activity change, negative = cytotoxicity [2] -0.222% [at 19 µM] | activity, negative = inhibition [3] 2.71% [at 19 µM] | Potency [4] | viability change, negative = cytotoxic [6] -3.99% [at 19 µM] | viability change, negative = cytotoxic [7] -20.4% [at 19 µM] | activity change, negative = cytotoxicity [12] -10.6% [at 19 µM] | activity, negative = inhibition [14] 27.4% [at 19 µM] | activation [8] 6.88% [at 19 µM] | viability change, negative = cytotoxic [9] 16.3% [at 19 µM] | activity, negative = inhibition [15] 23.8% [at 19 µM] | activation [16] 6.35% [at 19 µM] | activation [13] 14.2% [at 19 µM] | activity change, negative = cytotoxicity [10] 18.6% [at 15.8 µM]

C=CC(=O)OCCOC(=O)C=C
active: Potency [10] 24.5 µM
inactive: Potency [1] | Potency [2] | Potency [3] | Potency [4] | Potency [7] | Potency [12] | Potency [14] | Potency [8] | Potency [9] | Potency [13]

C#CC1(O)CC[C@H]2[C@@H]3CCC4=CCCC[C@@H]4[C@H]3CC[C@@]21C (stereo partly specified)
inactive: Potency [4] | Potency [11] | Potency [7] | Potency [12] | Potency [15] | Potency [16]
active: Potency [1] 24.5 µM and 21.3 µM | Potency [2] 54.5 µM and 26.6 µM | Potency [3] 48.6 µM and 23.7 µM | Potency [6] 54.5 µM | Potency [13] 19.3 µM | Potency [10] 21.9 µM and 15.1 µM

CCCCC(CC)CN1CN(CC(CC)CCCC)CC(C)(N)C1 (stereo unspecified)
inactive: Potency [1] | Potency [2] | Potency [3] | Potency [4] | Potency [11] | Potency [7] | Potency [12] | Potency [9] | Potency [15] | Potency [16]

O=C1OC2(c3ccc(O)cc3Oc3cc(O)ccc32)c2ccc(N=C=S)cc21
inactive: Potency [1] | Potency [2] | Potency [3] | Potency [4] | Potency [6] | Potency [11] | Potency [12] | Potency [9] | Potency [16] | Potency [13] | Potency [10]

Cc1c(C)c2c(c(C)c1OC(=O)c1cccnc1)CC[C@@](C)(CCC[C@H](C)CCC[C@H](C)CCCC(C)C)O2
inactive: Potency [1] | Potency [2] | Potency [3] | Potency [4] | Potency [6] | Potency [11] | Potency [7] | Potency [12] | Potency [9] | Potency [15] | Potency [16] | Potency [13] | Potency [10]

C=Cc1ccccc1C=C
inactive: Potency [1] | Potency [2] | Potency [3] | Potency [4] | Potency [6] | Potency [7] | Potency [12] | Potency [9] | Potency [13] | Potency [10]

CCC(CC)C(C)CCOC(C)=O (stereo unspecified)
inactive: Potency [1] | Potency [2] | Potency [3] | Potency [4] | Potency [7] | Potency [12] | Potency [14] | Potency [8] | Potency [9] | Potency [13] | Potency [10]

CCC(=O)C(=O)CC
inactive: Potency [1] | Potency [2] | Potency [3] | Potency [4] | Potency [11] | Potency [7] | Potency [12] | Potency [8] | Potency [9] | Potency [15] | Potency [16] | Potency [13] | Potency [10]
